Experiment [1] can be described thus: Wnt pathway potentiators raising nuclear beta-catenin – imaging, WNT3A-conditioned medium, mouse C2C12, NPC library, primary screen (AID 1117326; in the data active = nuclear beta-catenin stimulation mostly above about 4.2%, no sharp cut-off; inactive = mostly below about 10%). The settings on record: stronger effect = higher value.
A short description of experiment [2]: stimulators of insulin release from INS-1E, primary screen, cell-based, 5 mM glucose, NPC library (AID 1117329;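 active = compound raises insulin release from rat beta cells at 5 mM glucose, no numeric limit stated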). Particulars: rat INS-1E insulin secretion, at 10 µM, stronger effect = higher value.
Experiment [3] is described as follows: growth inhibition of GSK3B-pretreated HCT116 cells – cell-based, CellTiter-Glo, 0.2 to 20 µM (AID 1117336;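 active = compounds lowering colon cancer cell viability after pretreatment blocking the GSK3B kinase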). The settings on record: HCT116 viability after GSK3B inhibitor, at 20 µM, stronger effect = higher value. On the technique in general: Cellular ATP, detected with luciferase, serves as a proxy for viable cell number.
Experiment [4] in a line: inhibition of endothelial tube formation, primary screen, imaging, VEGF stimulated, CD31 staining, tube area, NPC library (AID 1117340;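 active = compound that reduces growth-factor-driven endothelial tube area in a mixed cell culture, no cutoff stated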). Particulars: VEGF-stimulated ADSC/ECFC co-culture, at 10 µM, stronger effect = higher value.
Experiment [5] in a line: GLP1 release stimulators, primary, NCI-H716, NPC library (AID 1117341;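 active = compound raises GLP1 secretion from the human gut endocrine cells, with no numeric limit stated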). Particulars: NCI-H716 cells, at 10 µM, stronger effect = higher value.
Experiment [6] is described as follows: HCT116 colon cancer cell growth inhibition, primary screen, CellTiter-Glo luminescence, NPC library (AID 1117342;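 active = compounds that lower survival of HCT116 colon cancer cells in the luminescence readout, no numeric limit stated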). The settings on record: at 20 µM (top of the series).
A short description of experiment [7]: reduced SW480 viability measured with CellTiter-Glo, NPC library, primary (AID 1117343;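 active = compounds that lower viability of the colon cancer cells in the luminescence readout, with no numeric limit stated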). The settings on record: CellTiter-Glo luminescence; at 20 µM (top of the series).
A short description of experiment [8]: NPC library primary testing for decreased DLD-1 cell viability via CellTiter-Glo (AID 1117346;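 active = compounds that lower survival of DLD-1 colon cancer cells in the luminescence readout, no cutoff given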). The settings on record: DLD-1 viability, CellTiter-Glo luminescence; at 20 µM (top of the series).
Experiment [9] in a line: liver-stage malaria parasite load reduction – cell-based, known kinase inhibitor set, luminescence, hepatoma host viability (AID 624392).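 Note: infected cells incubated roughly two days before readout.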 Particulars: Plasmodium liver stage in hepatoma cells, luciferase luminescence, concentration not given here; liver cell % of control: measured here: host liver cell viability; parasite % of control: stronger effect = lower value.
Experiment [10] is described as follows: altered dexamethasone sensitivity, NF-kB reporter, cell-based, luciferase, IL-1B stimulus (AID 624486).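 For percent of negative control (+Dex): 100% = mean signal of vehicle control wells on the plate.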 Particulars: IL-1B + dexamethasone, luminescence; percent of negative control (+Dex): actives lie on both sides, concentration not given here; z-score: measured here: IL-1B alone, no Dex.
The nature of experiment [11]: C. elegans survival during P. aeruginosa infection – whole organism (AID 651566).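 Note: tested at 14 µM; sign flipped so higher z means a lower ratio.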 Particulars: C. elegans killed by P. aeruginosa, survival ratio.
Experiment [12] in a line: pro-inflammatory signaling induction in mouse macrophages – cell-based, murine, luminescence (AID 652131). The settings on record: murine macrophage pro-inflammatory reporter, stronger effect = higher value.
The nature of experiment [13]: inducers of IRF3 signaling, differentiated THP-1 – cell-based, PMA-stimulated THP-1, luminescence (AID 1053176). Particulars: PMA-differentiated THP-1, IRF3 reporter luminescence; stronger effect = higher value.
Experiment [14] in a line: MELAS cybrid and Rieske KO viability enhancers – cell-based, MELAS cybrids, Rieske KO mouse fibroblasts, CellTiter-Glo, primary screen (AID 1508586;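 active = mean z-score across replicates of 1.96 or higher in either the MELAS or the Rieske mutant cell line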;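 note: z relative to plate mean and SD of compound and empty wells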). Particulars: low glucose.
Setting [15] is: MELAS cybrid survival, CellTiter-Glo 48 h, stronger effect = higher value.
Where [16] appears, read: Rieske KO mouse fibroblast survival, CellTiter-Glo 72 h.

Activity calls are given as the source filed them. Unless noted, the rule behind the calls is not given here.

With `Cc1onc(-c2ccccc2Cl)c1C(=O)Cl`, the nuclear beta-catenin stimulation in [1] (at 10 µM) was -1.6% (inactive); in experiment [1] (stimulation, at 2 µM), -0.5%. In addition, the insulin secretion stimulation in experiment [2] is 0.3% (inactive). Besides, the viability decrease in experiment [3] was -16.4% (inactive). For the same molecule, in experiment [4], the tube area decrease is 0.4% (inactive). In experiment [5], the GLP1 secretion stimulation is 0.1% (inactive). For the same molecule, the inhibition of viability in experiment [6] was 0.4% (inactive). The viability decrease (inhibition) in [7] was 26.4% (inactive); in [8] it was 14.3% (inactive).
With `CCS(=O)(=O)c1ccc(OC)c(Nc2ncc(-c3cccc(F)c3)o2)c1`, the liver cell % of control in experiment [9] came to 140%. In experiment [9], the parasite % of control was 19.6% (inactive). Moreover, the percent of negative control (+Dex) in [10] was 84.5% (inactive). The z-score was -0.335 in [10]; -0.615 (inactive) in [11]; -0.303 (inactive) in experiment [12]; 1.69 (inactive) in experiment [14] (setting [15]); -0.478 in [14] (setting [16]). Besides, the fraction signal in [13] was -0.0005 (inactive).
On to `CC(=O)O[C@@H]1CC2C3CCc4cc(OC(=O)c5ccccc5)ccc4C3CCC2(C)[C@H]1OC(C)=O` (some centres undefined), for which the nuclear beta-catenin stimulation is 0.7% (inactive) in experiment [1] (at 10 µM) and 1.1% in experiment [1] (stimulation, at 2 µM). Besides, in experiment [2], the insulin secretion stimulation is 0.5% (inactive). Further, the viability decrease in experiment [3] is -39.7% (inactive). Besides, the tube area decrease in experiment [4] was 27.8% (inactive). The GLP1 secretion stimulation in experiment [5] is 2.1% (inactive). In addition, in experiment [6], the inhibition of viability is 0.9% (inactive). For the same molecule, the viability decrease (inhibition) in [7] was 47% (inactive); in [8], -13.5% (inactive).
Molecule `Cc1cccc(Oc2nccc(-c3c(-c4ccc(F)cc4)ncn3C3CCNCC3)n2)c1C` showed a liver cell % of control in experiment [9] of 58.8%. In experiment [9], the parasite % of control is 99.5% (inactive). Moreover, the percent of negative control (+Dex) in experiment [10] was 104% (inactive). The z-score in experiment [10] was 0.6; in experiment [11], -0.775 (inactive); in [12] it was 8.3 (active); in experiment [14] (setting [15]), -0.134 (inactive); in [14] (setting [16]) it was -0.269. Besides, the fraction signal in experiment [13] was -0.0055 (inactive).
In experiment [9], `Cc1ccc(NC(=O)c2ccnc(N3CCOCC3)c2)cc1-c1ccc(C(=O)NCC2CC2)cc1` displayed a liver cell % of control of 100%. Moreover, the parasite % of control in experiment [9] was 95.1% (inactive). The percent of negative control (+Dex) in [10] is 102% (inactive). The z-score in experiment [10] was 1.12; in experiment [11] it was 0.01 (inactive); in experiment [12] it was -0.216 (inactive); in experiment [14] (setting [15]), -0.365 (inactive); in [14] (setting [16]), -0.395. Moreover, the fraction signal in [13] is -0.0075 (inactive).
In [9], `O=S1CCN(Cc2ccc(-c3ccc4ncnc(Nc5ccc(OCc6cccc(F)c6)c(Cl)c5)c4c3)o2)CC1` displayed a liver cell % of control of 103%. Moreover, the parasite % of control in experiment [9] was 99.6% (inactive). The percent of negative control (+Dex) in experiment [10] is 74.5% (inactive). Also, the z-score in experiment [10] is -1.72; in [11], -0.375 (inactive); in [12], 13.5 (active); in [14] (setting [15]) it was 0.445 (inactive); in experiment [14] (setting [16]) it was -0.225. Also, the fraction signal in [13] is -0.007 (inactive).
`O=C1NC(=O)C(c2cccc([N+](=O)[O-])c2)=C1Nc1cc(Cl)c(O)c(Cl)c1` yielded a liver cell % of control in experiment [9] of 108%. In addition, in experiment [9], the parasite % of control is 92.3% (inactive). Further, the percent of negative control (+Dex) in experiment [10] was 80.5% (inactive). Also, the z-score in experiment [10] is -0.485; in experiment [11], 0.045 (inactive); in [12], 0.634 (inactive); in [14] (setting [15]) it was -0.803 (inactive); in [14] (setting [16]) it was -0.48. In [13], the fraction signal was -0.003 (inactive).
Consider `O=C(O)c1ccc(Oc2nccc(-c3c(-c4ccc(F)cc4)ncn3C3CCNCC3)n2)cc1`, for which, in [9], the liver cell % of control came out at 104%. Further, the parasite % of control in [9] was 117% (inactive). Besides, the percent of negative control (+Dex) in experiment [10] is 97% (inactive). Moreover, the z-score is -0.04 in experiment [10]; -0.625 (inactive) in experiment [11]; 0.424 (inactive) in experiment [12]; -0.0801 (inactive) in experiment [14] (setting [15]); -0.396 in experiment [14] (setting [16]). For the same molecule, the fraction signal in experiment [13] is 0.0015 (inactive).
`COc1ccc2ncn(-c3cc(O[C@H](C)c4ccccc4Cl)c(C(N)=O)s3)c2c1` had a liver cell % of control in experiment [9] of 108%. Further, in experiment [9], the parasite % of control was 124% (inactive). Besides, the percent of negative control (+Dex) in [10] was 77.5% (inactive). Further, the z-score in [10] was -2.52; in experiment [11], 0.63 (inactive); in experiment [12], -1.39 (inactive); in [14] (setting [15]), -0.983 (inactive); in experiment [14] (setting [16]) it was 0.0827. Besides, the fraction signal in [13] was -0.0045 (inactive).
In [9], `Fc1ccc(-c2ncn(C3CCNCC3)c2-c2ccnc(Oc3ccc(Cl)cc3)n2)cc1` yielded a liver cell % of control of 79.3%. The parasite % of control in [9] was 63.5% (inactive). In addition, in [10], the percent of negative control (+Dex) is 103% (inactive). In addition, the z-score was 0.58 in [10]; 0.16 (inactive) in experiment [11]; -0.186 (inactive) in [12]; 0.00888 (inactive) in [14] (setting [15]); -0.374 in [14] (setting [16]). Moreover, in [13], the fraction signal was -0.006 (inactive).
For the molecule `COc1cc([C@@H]2c3cc4c(cc3[C@@H](O[C@@H]3O[C@@H]5CO[C@@H](C)O[C@@H]5[C@H](O)[C@@H]3O)[C@H]3COC(=O)[C@H]23)OCO4)cc(OC)c1O`, the nuclear beta-catenin stimulation in experiment [1] (at 10 µM) was 44.6% (active); in [1] (stimulation, at 2 µM), 18.8%. In experiment [2], the insulin secretion stimulation is 1.2% (inactive). Also, the viability decrease in [3] was 21.9% (inactive). Also, the tube area decrease in experiment [4] was 104% (active). Also, the GLP1 secretion stimulation in experiment [5] is 0.6% (inactive). Moreover, the inhibition of viability in experiment [6] is 53.9% (active). In addition, the viability decrease (inhibition) was 73.1% (active) in experiment [7] and 49.6% (inactive) in experiment [8].
Consider `CS(=O)(=O)CCNCc1ccc(-c2ccc3ncnc(Nc4ccc(OCc5ccccc5)c(Br)c4)c3c2)o1`, for which the liver cell % of control in experiment [9] turned out to be 107%. The parasite % of control in experiment [9] was 127% (inactive). In experiment [10], the percent of negative control (+Dex) is 82% (inactive). In addition, the z-score was -0.54 in experiment [10]; 0.135 (inactive) in [11]; 2.09 (inactive) in experiment [12]; 0.203 (inactive) in [14] (setting [15]); -0.567 in [14] (setting [16]). The fraction signal in [13] is 0.0015 (inactive).
`NC(=O)NC1N=C([O][Al])NC1=O` (centres undefined): the nuclear beta-catenin stimulation in experiment [1] (at 10 µM) was 0.7% (inactive); in [1] (stimulation, at 2 µM), -0.2%. The insulin secretion stimulation in experiment [2] is 0.3% (inactive). Also, the viability decrease in [3] is 13.8% (inactive). The tube area decrease in [4] was 0.8% (inactive). Moreover, the GLP1 secretion stimulation in experiment [5] was -2.5% (inactive). In addition, the inhibition of viability in [6] is 2.07% (inactive). The viability decrease (inhibition) was 19.8% (inactive) in experiment [7] and -4.5% (inactive) in experiment [8].
With `O=C1NC(c2ccccc2)(c2ccccc2)C(=O)N1COP(=O)(O)O`, the nuclear beta-catenin stimulation was 1.6% (inactive) in [1] (at 10 µM) and 3.6% in experiment [1] (stimulation, at 2 µM). Also, the insulin secretion stimulation in experiment [2] is -0.5% (inactive). In experiment [3], the viability decrease was -27% (inactive). Further, the tube area decrease in [4] is -13% (inactive). For the same molecule, the GLP1 secretion stimulation in experiment [5] was 5.2% (inactive). In addition, the inhibition of viability in experiment [6] was -8.63% (inactive). In addition, the viability decrease (inhibition) in [7] was -3.4% (inactive); in [8], -11% (inactive).
`CCCCCCn1c(=O)c2c(ncn2C)n(C)c1=O`: the nuclear beta-catenin stimulation in [1] (at 10 µM) is -0.5% (inactive); in experiment [1] (stimulation, at 2 µM) it was -2%. For the same molecule, the insulin secretion stimulation in [2] is 1.5% (inactive). Moreover, the viability decrease in experiment [3] was 1.6% (inactive). In [4], the tube area decrease is 10.5% (inactive). Also, in [5], the GLP1 secretion stimulation was 1.6% (inactive). Moreover, the inhibition of viability in experiment [6] was 6.2% (inactive). Besides, the viability decrease (inhibition) in experiment [7] is 15% (inactive); in experiment [8] it was -3.4% (inactive).
As to `Fc1ccc(-c2ncn(C3CCNCC3)c2-c2ccnc(Oc3cccc(F)c3)n2)cc1`, the liver cell % of control in experiment [9] was 80.2%. In addition, the parasite % of control in experiment [9] is 175% (inactive). The percent of negative control (+Dex) in experiment [10] was 111% (inactive). Moreover, the z-score in experiment [10] was 0.615; in experiment [11], -0.555 (inactive); in experiment [12], -0.299 (inactive); in experiment [14] (setting [15]) it was -0.13 (inactive); in experiment [14] (setting [16]), -0.344. Also, in experiment [13], the fraction signal was -0.0075 (inactive).

These data come from PubChem BioAssay.
